Results as given in PubChem BioAssay (NCATS).
Inconclusive results are not listed. Calls of active or inactive are those of the source. Unless noted, calls come from the whole dose curve; as a rule, active = well fitted curve in the direction sought with a large enough effect; inconclusive = small, poorly fitted or top-dose-only effect, or another doubt; inactive = no such curve, though single readings can be large; an effect the other way counts as inactive or inconclusive.

Legend:
[1] = Primary qHTS for inhibitors of nuclear receptor binding SET domain protein 2 (NSD2) in an isogenic RCH-ACV NSD2 p.E1099K mutant (9B) (AID 1645876); conditions: RCH-ACV NSD2 E1099K (9B) viability, CellTiter-Glo, 72 h; series mostly up to 44.9 µM; note: % is set by controls: 0 for no effect and ±100 for the full control effect; nearly all actives have a fitted effect of over 70% in size
[2] = Primary qHTS for inhibitors of nuclear receptor binding SET domain protein 2 (NSD2) in an RCH-ACV wild type WT cells (2C) (AID 1645877); conditions: RCH-ACV (leukaemia line) NSD2 WT (2C) viability, CellTiter-Glo, 72 h; series mostly up to 44.9 µM; note: nearly all actives have a fitted effect of over 70% in size; note: potency is the fitted concentration of half-maximal effect; for activity change, negative = cell killing: % is set by controls: 0 for no effect and ±100 for the full control effect
[3] = NCATS anti-infectives library activity on HEK293 viability as a counter-qHTS vs the C. elegans viability qHTS (AID 1745854); conditions: HEK293 viability counter-screen; series mostly up to 41.8 µM;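 note: HEK293 cells exposed to compounds for 24 hr before the viability read; % is set by controls: 0 for no effect and ±100 for the full control effect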
Method in brief: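 Compounds were acoustically plated (several concentrations, 1:5, final up to 41.7 uM), then 1500 HEK293 cells added per well and incubated 24 hr at 37C, 5% CO2. CellTiter-Glo was added and luminescence read after 10 min.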

[4] = NCATS anti-infectives library activity on the primary C. elegans qHTS viability assay (AID 1745855; calls by dose curve); conditions: C. elegans worm area imaging, day 7; at 41.8 µM (top of the series)
Method in brief: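 Viability read-out is GFP fluorescence of PE254-GFP-FLuc C. elegans, measured by laser cytometry (488 nm) at day 0, 3 and 7. Ten L1 worms per well were incubated 7 days at 21 °C with compounds and bacterial capsules in S medium.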

[5] = molecular target: Catechol O-methyltransferase (Homo sapiens) (UniProt P21964); assay: Confirmatory Screen for Target Class Profiling of Small Molecule Inhibitors of Methyltransferases (AID 1745852; calls by dose curve; note: potency is the fitted concentration of half-maximal effect; for activity change, negative = inhibition: % is set by controls: 0 for no effect and ±100 for the full control effect); conditions: MTase-Glo luminescence, SAH detection, recombinant enzyme; measured here: COMT max response; stronger effect = lower value
[6] = molecular target: Guanidinoacetate N-methyltransferase (Homo sapiens) (UniProt Q14353); assay: as above; conditions: MTase-Glo luminescence, SAH detection, recombinant enzyme; activity change, negative = inhibition: at 57.3 µM (top of the series) unless noted; series mostly up to 57.3 µM
[7] = molecular target: Nicotinamide N-methyltransferase (Homo sapiens) (UniProt P40261); assay: as above; conditions: MTase-Glo luminescence, SAH detection, recombinant enzyme; measured here: NNMT max response; stronger effect = lower value
[8] = molecular target: Phenylethanolamine N-methyltransferase (Homo sapiens) (UniProt P11086); assay: as above; conditions: MTase-Glo luminescence, SAH detection, recombinant enzyme; measured here: PNMT max response; stronger effect = lower value
[9] = molecular target: Rap guanine nucleotide exchange factor 3 (Homo sapiens) (UniProt O95398); assay: Confirmatory qHTS for antagonist of cAMP-regulated guanine nucleotide exchange factor 3 (EPAC1) (AID 1645880); conditions: EPAC1 Rap1B-BODIPY-GDP exchange, fluorescence; note: potency is the fitted concentration of half-maximal effect; nearly all actives have a fitted effect of over 55% in size
Method in brief: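 Nucleotide exchange uses 100 nM EPAC1, 250 nM RAP1B-BODIPY-GDP and 50 uM GDP, with compounds in a concentration-titration series. After 5 min at room temperature, fluorescence (480 nm ex/540 nm em) is read every 5 min for 30 min. Data are normalized to control ATA and DMSO.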

[10] = molecular target: Rap guanine nucleotide exchange factor 3 (Homo sapiens) (UniProt O95398); assay: Confirmatory qHTS for agonist of cAMP-regulated guanine nucleotide exchange factor 3 (EPAC1) (AID 1645881); conditions: EPAC1 Rap1B BODIPY-GDP exchange fluorescence, 100% = cAMP control response; series mostly up to 154 µM;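 note: EPAC1 catalysed release of BODIPY-GDP from Rap1B seen as fluorescence loss; nearly all actives have a fitted effect of over 75% in size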
[11] = molecular target: Rap guanine nucleotide exchange factor 4 (Homo sapiens) (UniProt Q8WZA2); assay: Confirmatory qHTS for agonist of cAMP-regulated guanine nucleotide exchange factor 4 (EPAC2) (AID 1645884); conditions: EPAC2 GEF activity, Rap1B-BODIPY-GDP fluorescence, percent relative to cAMP agonist control; series mostly up to 154 µM;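 note: nucleotide exchange releases bodipy-GDP from Rap1 and this lowers its fluorescence; % is set by controls: 0 for no effect and ±100 for the full control effect; nearly all actives have a fitted effect of over 65% in size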
[12] = molecular target: Rap guanine nucleotide exchange factor 4 (Homo sapiens) (UniProt Q8WZA2); assay: Confirmatory qHTS for antagonist of cAMP-regulated guanine nucleotide exchange factor 4 (EPAC2) (AID 1645885); conditions: EPAC2 Rap1B-BODIPY-GDP exchange fluorescence, biochemical; series mostly up to 114 µM; note: potency is the fitted concentration of half-maximal effect; nearly all actives have a fitted effect of over 25% in size
[13] = Viability counterscreen for antagonist of constitutive androstane receptor (CAR) against the NCATS DSHEA and TCM libraries (AID 1794837); conditions: CAR reporter cell line viability counterscreen, qHTS; series mostly up to 40 µM;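 note: compound exposure lasted 24 h before viability reading; 0% is about no effect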
Method in brief: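 HepG2-CYP2B6-hCAR cells, 2,500/well, were exposed 24 hr at 37C to substances together with 48 uM CITCO (final). Viability was read as CellTiter-Fluor fluorescence (Ex/Em 405/540 nm) after 1 hr.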

[14] = Viability counterscreen for agonist of constitutive androstane receptor (CAR) against the NCATS DSHEA and TCM libraries (AID 1794838); conditions: HepG2 cell viability counterscreen, CAR agonist assay, co-treated with 0.75 µM CAR antagonist; series mostly up to 40 µM;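 note: HepG2 cells with CYP2B6 reporter and hCAR plus 0.75 µM PK11195 antagonist; 0% is about no effect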
Method in brief: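 HepG2-CYP2B6-hCAR cells (2,500/well) treated 24 h at 37C with compounds plus 0.75 uM PK11195; viability read by CellTiter-Fluor fluorescence, Ex/Em 405/540 nm.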

[15] = molecular target: Nuclear receptor subfamily 1 group I member 3 (Homo sapiens) (UniProt Q14994); assay: Primary qHTS for agonist of constitutive androstane receptor (CAR) against the NCATS DSHEA and TCM libraries (AID 1794839); conditions: CAR agonist reporter cells, qHTS luminescence, CAR antagonist co-added at 0.75 µM; series mostly up to 40 µM;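 note: HepG2 cells expressing human CAR with a CYP2B6 reporter plus PK11195 antagonist; 0% is about no effect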
Method in brief: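 HepG2-CYP2B6-hCAR cells, 2,500/well, attached 5 h, then dosed with 0.75 µM PK11195 (final) for 24 h at 37 °C. Luciferase luminescence read (ONE-Glo); CellTiter-Fluor viability (Ex/Em 405/540 nm) in same wells; CITCO positive control.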

Phenylethanolamine N-methyltransferase (Homo sapiens), sequence (P11086 whole entry, looked up): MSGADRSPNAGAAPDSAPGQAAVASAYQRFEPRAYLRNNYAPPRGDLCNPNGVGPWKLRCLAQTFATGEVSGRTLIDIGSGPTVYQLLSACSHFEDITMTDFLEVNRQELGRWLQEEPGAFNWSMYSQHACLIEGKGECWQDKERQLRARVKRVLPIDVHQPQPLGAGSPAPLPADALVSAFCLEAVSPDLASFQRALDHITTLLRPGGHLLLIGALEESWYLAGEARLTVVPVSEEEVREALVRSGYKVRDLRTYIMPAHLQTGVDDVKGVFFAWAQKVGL
Nicotinamide N-methyltransferase (Homo sapiens), sequence (P40261 whole entry, looked up): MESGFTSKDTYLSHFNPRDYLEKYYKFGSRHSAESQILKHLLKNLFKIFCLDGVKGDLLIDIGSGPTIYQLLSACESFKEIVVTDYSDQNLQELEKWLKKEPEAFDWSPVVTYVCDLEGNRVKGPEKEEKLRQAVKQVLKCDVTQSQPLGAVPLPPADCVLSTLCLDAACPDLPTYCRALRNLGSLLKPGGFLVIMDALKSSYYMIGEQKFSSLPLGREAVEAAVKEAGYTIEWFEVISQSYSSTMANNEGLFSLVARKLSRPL
Catechol O-methyltransferase (Homo sapiens), sequence (P21964 whole entry, looked up): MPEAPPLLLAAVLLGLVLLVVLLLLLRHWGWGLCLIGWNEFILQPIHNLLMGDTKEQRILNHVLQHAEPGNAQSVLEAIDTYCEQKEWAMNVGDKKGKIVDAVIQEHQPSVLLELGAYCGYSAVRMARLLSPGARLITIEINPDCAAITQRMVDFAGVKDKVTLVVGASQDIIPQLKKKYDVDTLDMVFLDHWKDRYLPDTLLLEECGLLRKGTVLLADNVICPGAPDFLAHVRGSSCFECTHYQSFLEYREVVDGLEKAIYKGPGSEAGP
Rap guanine nucleotide exchange factor 4 (Homo sapiens), sequence (Q8WZA2 whole entry, looked up): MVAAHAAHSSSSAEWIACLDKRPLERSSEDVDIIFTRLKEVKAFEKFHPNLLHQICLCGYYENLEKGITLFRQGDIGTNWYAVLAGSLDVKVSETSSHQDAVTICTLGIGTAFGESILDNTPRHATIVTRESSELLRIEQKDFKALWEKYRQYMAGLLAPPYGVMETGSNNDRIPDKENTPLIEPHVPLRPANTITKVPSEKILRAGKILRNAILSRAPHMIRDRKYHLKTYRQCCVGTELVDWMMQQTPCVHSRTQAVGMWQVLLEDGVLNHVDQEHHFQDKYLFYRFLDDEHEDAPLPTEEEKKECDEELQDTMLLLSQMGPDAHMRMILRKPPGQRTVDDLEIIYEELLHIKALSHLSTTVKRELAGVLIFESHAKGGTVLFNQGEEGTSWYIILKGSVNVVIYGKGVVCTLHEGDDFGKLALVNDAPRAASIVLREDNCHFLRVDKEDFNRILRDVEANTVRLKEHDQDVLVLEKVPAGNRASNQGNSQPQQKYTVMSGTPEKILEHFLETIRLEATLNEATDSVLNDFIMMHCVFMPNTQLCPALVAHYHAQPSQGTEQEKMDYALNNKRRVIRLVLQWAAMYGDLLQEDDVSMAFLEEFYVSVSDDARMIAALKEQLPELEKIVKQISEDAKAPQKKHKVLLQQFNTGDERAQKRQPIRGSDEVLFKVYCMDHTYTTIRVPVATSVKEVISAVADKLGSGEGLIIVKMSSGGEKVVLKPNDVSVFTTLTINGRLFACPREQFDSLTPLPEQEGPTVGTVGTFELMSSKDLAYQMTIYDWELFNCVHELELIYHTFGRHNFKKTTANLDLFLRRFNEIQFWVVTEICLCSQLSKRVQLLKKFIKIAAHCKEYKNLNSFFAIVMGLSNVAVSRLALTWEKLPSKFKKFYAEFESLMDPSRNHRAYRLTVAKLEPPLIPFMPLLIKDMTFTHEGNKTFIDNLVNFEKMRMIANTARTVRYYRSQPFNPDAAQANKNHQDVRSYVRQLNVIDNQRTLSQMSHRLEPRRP
Rap guanine nucleotide exchange factor 3 (Homo sapiens), sequence (O95398 whole entry, looked up): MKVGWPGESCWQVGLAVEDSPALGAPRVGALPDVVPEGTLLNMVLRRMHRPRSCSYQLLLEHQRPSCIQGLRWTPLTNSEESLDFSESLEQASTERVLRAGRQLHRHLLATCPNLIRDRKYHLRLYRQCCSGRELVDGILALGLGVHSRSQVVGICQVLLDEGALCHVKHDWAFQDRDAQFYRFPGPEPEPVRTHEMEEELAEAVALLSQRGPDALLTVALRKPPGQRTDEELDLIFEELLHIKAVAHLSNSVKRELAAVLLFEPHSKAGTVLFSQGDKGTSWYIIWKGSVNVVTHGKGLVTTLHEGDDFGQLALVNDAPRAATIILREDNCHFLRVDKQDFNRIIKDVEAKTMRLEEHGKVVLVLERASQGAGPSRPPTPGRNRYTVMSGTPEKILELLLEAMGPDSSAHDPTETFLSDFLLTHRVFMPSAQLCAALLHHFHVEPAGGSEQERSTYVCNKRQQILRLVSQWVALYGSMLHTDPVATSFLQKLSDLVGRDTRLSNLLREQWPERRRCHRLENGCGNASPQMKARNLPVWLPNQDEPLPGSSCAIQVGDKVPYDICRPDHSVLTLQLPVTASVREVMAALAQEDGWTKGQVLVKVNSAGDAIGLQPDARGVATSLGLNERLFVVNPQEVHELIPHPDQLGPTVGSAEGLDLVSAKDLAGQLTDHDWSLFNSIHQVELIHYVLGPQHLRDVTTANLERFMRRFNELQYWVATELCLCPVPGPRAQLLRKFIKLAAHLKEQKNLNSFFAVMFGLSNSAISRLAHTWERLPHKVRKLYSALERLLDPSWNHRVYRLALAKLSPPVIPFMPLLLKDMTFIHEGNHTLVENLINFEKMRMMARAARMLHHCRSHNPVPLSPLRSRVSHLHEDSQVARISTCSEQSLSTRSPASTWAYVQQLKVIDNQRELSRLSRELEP
Nuclear receptor subfamily 1 group I member 3 (Homo sapiens), sequence (Q14994 whole entry, looked up): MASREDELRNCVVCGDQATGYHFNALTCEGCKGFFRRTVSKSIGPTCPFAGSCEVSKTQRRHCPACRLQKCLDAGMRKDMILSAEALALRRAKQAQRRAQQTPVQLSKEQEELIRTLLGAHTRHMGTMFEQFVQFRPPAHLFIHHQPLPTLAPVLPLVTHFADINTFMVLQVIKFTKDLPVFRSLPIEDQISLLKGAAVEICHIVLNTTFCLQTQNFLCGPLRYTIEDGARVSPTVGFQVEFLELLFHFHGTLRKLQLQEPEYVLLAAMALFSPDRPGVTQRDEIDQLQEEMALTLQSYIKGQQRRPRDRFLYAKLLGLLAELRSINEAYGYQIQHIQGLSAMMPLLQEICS

**Q.** What does the source list for `COC(=O)C1=CO[C@@H](O[C@@H]2O[C@H](CO)[C@@H](O)[C@H](O)[C@H]2O)[C@@H]2[C@@H](C)[C@@H](O)C[C@H]12`?
**A.** Potency [1]: inactive; Potency [2]: inactive; outcome [3]: inactive

**Q.** For `OC[C@H]1O[C@@H](Oc2ccc3c(c2)OC[C@H]2c4cc5c(cc4O[C@@H]32)OCO5)[C@H](O)[C@@H](O)[C@@H]1O`, which Potency [2] is on record?
**A.** Its Potency is 7.96 µM (active).

**Q.** What does the source list for `CCOc1nc2cccc(C(=O)O)c2n1Cc1ccc(-c2ccccc2-c2noc(=O)[nH]2)cc1`?
**A.** Potency [1]: inactive; Potency [2]: inactive; outcome [3]: inactive; outcome [4]: inactive

**Q.** Which Potency [2] does the source give for `CCC(=O)O[C@]1(C(=O)CCl)[C@@H](C)C[C@H]2[C@@H]3C[C@H](F)C4=CC(=O)C=C[C@]4(C)[C@@]3(F)[C@@H](O)C[C@@]21C` here?
**A.** The Potency was “inactive”.

**Q.** With `C=C1[C@H]2[C@H](O[C@@H]3O[C@H](COC(=O)/C=C/c4cc(OC)c(O)c(OC)c4)[C@@H](O)[C@H](O)[C@H]3O)OC=C(C(=O)O)[C@H]2C[C@@H]1O` as the molecule, how does the Potency [1] read?
**A.** Its Potency is “inactive”.

**Q.** And the Potency [2]?
**A.** Its Potency is “inactive”.

**Q.** What about the activity [5] of the same molecule?
**A.** The activity was -50.9%.

**Q.** What about the activity change, negative = inhibition [6] of the same molecule?
**A.** The activity change, negative = inhibition was 0% [at 19.1 µM].

**Q.** What about the activity [7] of the same molecule?
**A.** Its activity is 0%.

**Q.** What about the activity [8] of the same molecule?
**A.** Its activity is 5.16%.

**Q.** Which Potency [2] does the source give for `COc1cc(C2OCC3C(c4ccc(OC5OC(CO)C(O)C(O)C5O)c(OC)c4)OCC23)ccc1O` (stereo not given) here?
**A.** The Potency was “inactive”.

**Q.** For `COC(=O)C1=COC(OC2OC(CO)C(O)C(O)C2O)C2C1CC(OC(=O)C(O)CC(=O)O)C2C` (stereo not given), which Potency [1] is on record?
**A.** The Potency was “inactive”.

**Q.** And the Potency [2]?
**A.** Its Potency is “inactive”.

**Q.** What about the activity [5] of the same molecule?
**A.** Its activity is -63.4%.

**Q.** What about the activity change, negative = inhibition [6] of the same molecule?
**A.** The activity change, negative = inhibition was 1.08% [at 29.8 µM].

**Q.** And the activity [7]?
**A.** Its activity is 1.84%.

**Q.** What about the activity [8] of the same molecule?
**A.** Its activity is 1.07%.

**Q.** Which results are given for `CC(Cc1ccc(O)c(O)c1)C(C)Cc1ccc(O)c(O)c1` (stereo not given)?
**A.** Potency [9]: 31.4 µM (active); outcome [10]: inactive; outcome [11]: inactive; Potency [12]: 55.5 µM (active)

**Q.** Which results are given for `CC1=C(/C=C/C(C)=C/C=C/C(C)=C/C=C/C=C(C)/C=C/C=C(C)/C=C/C2=C(C)CCCC2(C)C)C(C)(C)CCC1`?
**A.** Potency [2]: 18.6 µM (active); outcome [13]: inactive; outcome [14]: inactive; outcome [15]: inactive

**Q.** For `C=CC(C)(O)CC/C=C(/C)C(=O)OC1C(OC2OCC(OC3OC(CO)C(O)C(O)C3O)C(OC3OCC(O)C(OC4OC(C)C(O)C(O)C4O)C3O)C2O)COC(OC(=O)C23CCC(C)(C)CC2C2=CCC4C5(C)CCC(OC6OC(CO)C(OC7OC(CO)C(O)C(OC8OCC(O)C(O)C8O)C7O)C(O)C6O)C(C)(C)C5CCC4(C)C2(C)CC3O)C1O` (stereo not given), which activity change, negative = cell killing [2] is on record?
**A.** The activity change, negative = cell killing was -25% [at 4.96 µM] (inactive).

**Q.** Which Potency [1] does the source give for `CCOC(=O)[C@H]1O[C@@H]1C(=O)N[C@@H](CC(C)C)C(=O)NCCC(C)C` here?
**A.** Its Potency is “inactive”.

**Q.** And the Potency [2]?
**A.** Its Potency is “inactive”.

**Q.** And the outcome [3]?
**A.** Its outcome is “inactive”.

**Q.** What about the outcome [4] of the same molecule?
**A.** Its outcome is “inactive”.

**Q.** Which Potency [2] does the source give for `CC(CO[C@@H]1O[C@H](COC(=O)/C=C/c2ccc(O)c(O)c2)[C@@H](O)[C@H](O)[C@H]1O)C1(O)COC(=O)C1` (stereo not given in full) here?
**A.** Its Potency is “inactive”.

**Q.** What does the source list for `O=C(O[C@@H]1O[C@H](CO)[C@@H](O)[C@H](O)[C@H]1O)c1c(O)cc(O)cc1/C=C/c1ccccc1`?
**A.** Potency [2]: inactive; activity [5]: -66.4%; activity change, negative = inhibition [6]: 2.61% [at 29.8 µM]; activity [7]: -2.64%; activity [8]: -9.3%

**Q.** Which Potency [1] does the source give for `COc1cc(C2Oc3c(OC)cc(CCCO[C@@H]4O[C@H](CO)[C@@H](O)[C@H](O)[C@H]4O)cc3C2CO)ccc1O` (stereo not given in full) here?
**A.** Its Potency is “inactive”.

**Q.** What about the Potency [2] of the same molecule?
**A.** The Potency was “inactive”.

**Q.** What about the activity [5] of the same molecule?
**A.** Its activity is -72%.

**Q.** What about the activity change, negative = inhibition [6] of the same molecule?
**A.** Its activity change, negative = inhibition is 2.87% [at 29.8 µM].

**Q.** What about the activity [7] of the same molecule?
**A.** The activity was 0%.

**Q.** What about the activity [8] of the same molecule?
**A.** The activity was 4.57%.

**Q.** For `COC1C2=C(COC2=O)C2(C)CCCC(C)(CO)C2C1OC(=O)c1ccccc1` (stereo not given), which Potency [2] is on record?
**A.** The Potency was “inactive”.

**Q.** What does the source list for `O=C(O)c1cc(O)c2cccc(O)c2c1O[C@@H]1O[C@H](CO)[C@@H](O)[C@H](O)[C@H]1O`?
**A.** Potency [1]: inactive; activity [5]: -4.06%; Potency [6]: 29.8 µM (active); activity [7]: -68.8%; activity [8]: -8.77%

**Q.** Which Potency [1] does the source give for `CC1=CC(=O)CC(C)(C)C1(O)CCC(C)O` (stereo not given) here?
**A.** The Potency was “inactive”.

**Q.** What about the Potency [2] of the same molecule?
**A.** Its Potency is “inactive”.

**Q.** And the activity [5]?
**A.** Its activity is -75.7%.

**Q.** And the activity change, negative = inhibition [6]?
**A.** Its activity change, negative = inhibition is 2.94%.

**Q.** And the activity [7]?
**A.** The activity was 0%.

**Q.** And the activity [8]?
**A.** Its activity is 4.65%.

**Q.** Which activity change, negative = viability loss [1] does the source give for `CC1(C)CCC2(C(=O)OC3OC(COC4OC(CO)C(O)C(O)C4O)C(O)C(O)C3O)CCC3(C)C(=CCC4C5(C)CCC(O)C(C)(C(=O)O)C5CCC43C)C2C1O` (stereo not given) here?
**A.** The activity change, negative = viability loss was 0.116% [at 9.23 µM] (inactive).

**Q.** And the outcome [2]?
**A.** Its outcome is “inactive [at 9.23 µM]”.

**Q.** And the activity [5]?
**A.** The activity was -59.6%.

**Q.** And the activity change, negative = inhibition [6]?
**A.** Its activity change, negative = inhibition is 2.03% [at 19.1 µM].

**Q.** What about the activity [7] of the same molecule?
**A.** The activity was -5.22%.

**Q.** And the activity [8]?
**A.** The activity was -5.74%.
